A selection: hits, their analogues and other compounds. The true share with any hit is near 1.1%.
OPRM1-OPRD1 ag: OPRM1-OPRD1 heterodimerization agonism; P35372+P41143; cells, luminescence; activation, % at 9.3 µM; hit rate 0.3% among 340,000;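 note: 0% = vehicle-treated cells and 100% = reference agonist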
OPRM1-OPRD1 inv: inverse agonist of human OPRM1-OPRD1 heterodimerization; hit rate 0.21% among 340,000; inhibition, % at 9.3 µM; P35372+P41143; AID 504357; cell-based MOR-DOR heterodimer luminescence, inverse agonism; in the data active = inhibition above about 22%, passing the limit was not always enough;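 note: 0% = cells with DMSO and 100% = wells without cells with DMSO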
HTR5A ag: activates human HTR5A in OPRM1-OPRD1 agonist counter-screen | hit rate 0.61% among 340,000 | AID 504692 | P47898 | HTR5A agonist assay, luminescence, cell-based | activation, % at 9.3 µM; in the data active = activation mostly above about 9.5%, no sharp cut-off; inactive = mostly below about 7.6%;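 note: 0% = cells with vehicle only and 100% = reference agonist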
Target sequence (P47898 whole entry, looked up): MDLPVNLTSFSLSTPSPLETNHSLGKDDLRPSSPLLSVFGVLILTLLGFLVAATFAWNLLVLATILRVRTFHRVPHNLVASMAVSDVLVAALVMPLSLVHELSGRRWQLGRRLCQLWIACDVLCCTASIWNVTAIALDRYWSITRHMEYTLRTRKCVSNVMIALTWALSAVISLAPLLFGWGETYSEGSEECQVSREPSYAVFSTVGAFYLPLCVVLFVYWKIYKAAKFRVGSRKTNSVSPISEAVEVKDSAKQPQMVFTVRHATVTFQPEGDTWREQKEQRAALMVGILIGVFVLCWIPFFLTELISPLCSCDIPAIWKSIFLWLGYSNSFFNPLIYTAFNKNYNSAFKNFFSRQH
HTR5A inv ctr: inverse agonist of human HTR5A in OPRM1-OPRD1 counter-screen; hit rate 0.083% among 340,000; AID 504634; HTR5A cell line, luminescence, inverse agonism; inhibition, % at 9.3 µM; P47898; in the data active = inhibition mostly above about 23%, no sharp cut-off; inactive = mostly below about 18%;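 note: 0% = cells with DMSO and 100% = no-cell wells with DMSO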
MOR-DOR ag conf: OPRM1-OPRD1 heterodimer agonism, confirmation | shares compounds with OPRM1-OPRD1 ag | cells, MOR-DOR heterodimerization, luminescence complementation | activation, % at 9.3 µM | hit rate 45% among 830 | AID 504904;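 note: 0% = vehicle-treated cells and 100% = reference agonist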
HTR5A ag counter: HTR5A agonism, opioid heterodimer counter-screen. shares compounds with OPRM1-OPRD1 ag. HTR5A agonist counterscreen, cell luminescence. hit rate 8% among 830. AID 504905. activation, % at 9.3 µM; in the data active = activation above about 17%;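 note: 0% = vehicle-treated cells and 100% = reference agonist response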
* marks the source's active call; other numbers are inactive results. Cut-off read from the data, not from the text of the source, unless noted: active = activation above about 18%; inactive = the rest.

Screening CCOc1ccc(N2CC(C(=O)Nc3cc(OCC)c(N4CCOCC4)cc3OCC)CC2=O)cc1 (stereo not given) returned OPRM1-OPRD1 ag -0.9, OPRM1-OPRD1 inv 5.1, HTR5A ag -3.4 and HTR5A inv ctr -17.5.
Screening CCCn1nnnc1NCc1ccccc1C returned OPRM1-OPRD1 ag -2.9, OPRM1-OPRD1 inv 13.3, HTR5A ag 0.8 and HTR5A inv ctr -2.8.
Screening Cc1ccc(-c2csc(Cc3nc(-c4cc5ccccc5oc4=O)cs3)n2)cc1 returned OPRM1-OPRD1 ag 3.0, OPRM1-OPRD1 inv -18.1, HTR5A ag -1.1 and HTR5A inv ctr 2.5.
`CCCCCCn1c(SCC(=O)Nc2cc(C)on2)nc2ccccc2c1=O` gave OPRM1-OPRD1 ag 21.1*, OPRM1-OPRD1 inv -120.6, HTR5A ag 3.0, HTR5A inv ctr -18.8, MOR-DOR ag conf 25.9* and HTR5A ag counter 17.1*.
CC(CC(=O)N(CCC1=CCCCC1)c1c(N)n(Cc2ccccc2)c(=O)[nH]c1=O)c1ccccc1 (stereo not given) was read as OPRM1-OPRD1 ag 39.1*, OPRM1-OPRD1 inv -257.5, HTR5A ag -4.1, HTR5A inv ctr -17.2, MOR-DOR ag conf 32.7* and HTR5A ag counter 9.5.
Screening COC(=O)C(Cc1cccc(C)n1)(c1ccccc1)c1ccccc1 returned OPRM1-OPRD1 ag 113.5*, OPRM1-OPRD1 inv inactive, HTR5A ag 0.1, HTR5A inv ctr -0.3, MOR-DOR ag conf 153.2* and HTR5A ag counter 2.4.
Screening CC1=C(C(=O)OCc2ccccc2)C(c2cccc3ccccc23)NC(=O)N1CCCC(=O)O (stereo not given) returned OPRM1-OPRD1 ag -0.5, OPRM1-OPRD1 inv 3.0, HTR5A ag 3.0 and HTR5A inv ctr -0.7.
O=c1c2ccccc2sc2nc(CCl)nn12 was read as OPRM1-OPRD1 ag -2.6, OPRM1-OPRD1 inv 13.2, HTR5A ag -2.4 and HTR5A inv ctr 9.3.
COC(=O)C1CCN(Cc2cn(-c3ccccc3)nc2-c2ccc3c(c2)OCO3)CC1 was read as OPRM1-OPRD1 ag 51.0*, OPRM1-OPRD1 inv -266.9, HTR5A ag 1.2, HTR5A inv ctr -3.4, MOR-DOR ag conf 10.6 and HTR5A ag counter 13.0.
For Cc1c(CN2CCC(n3nccc3NC(=O)C3CC3)CC2)[nH]c2ccccc12 the results were OPRM1-OPRD1 ag 44.7*, OPRM1-OPRD1 inv -241.8, HTR5A ag 6.6, HTR5A inv ctr 11.8, MOR-DOR ag conf 0.7 and HTR5A ag counter 31.4*.
`CC(=O)Nc1ccc(CN2CCCC(C(=O)c3cccc(C(F)(F)F)c3)C2)cc1` (stereo not given) gave OPRM1-OPRD1 ag 58.3*, OPRM1-OPRD1 inv -365.9, HTR5A ag 0.9, HTR5A inv ctr 14.5, MOR-DOR ag conf 56.1* and HTR5A ag counter -2.4.
For COC(=O)CN1CC(=O)N(c2ccccc2)C1=S the results were OPRM1-OPRD1 ag -0.2, OPRM1-OPRD1 inv 1.2, HTR5A ag 1.1 and HTR5A inv ctr -3.0.
`Cc1ccc(C(=O)C2C(c3ccc(-c4ccccc4[N+](=O)[O-])o3)NC(=O)NC2(O)C(F)(F)F)cc1` (stereo not given) gave OPRM1-OPRD1 ag 21.2*, OPRM1-OPRD1 inv -113.8, HTR5A ag 1.9, HTR5A inv ctr 0.2, MOR-DOR ag conf 3.8 and HTR5A ag counter 4.7.
For CCN(C(=O)c1cccs1)c1nc(-c2ccc(OC)cc2)cs1 the results were OPRM1-OPRD1 ag -1.6, OPRM1-OPRD1 inv 8.6, HTR5A ag -3.7 and HTR5A inv ctr 10.3.
For O=C(CN1C(=O)NC2(CCCC2)C1=O)N1CCN(S(=O)(=O)c2ccccc2F)CC1 the results were OPRM1-OPRD1 ag -3.4, OPRM1-OPRD1 inv 17.6, HTR5A ag -6.7 and HTR5A inv ctr 16.2.
`COc1ccc(CCOC(=O)c2ccc(N)c([N+](=O)[O-])c2)cc1` gave OPRM1-OPRD1 ag 6.8, OPRM1-OPRD1 inv -35.3, HTR5A ag 1.5 and HTR5A inv ctr 11.7.
Cc1ccn2cc(-c3cc4ccccc4oc3=O)nc2c1 was read as OPRM1-OPRD1 ag 19.7*, OPRM1-OPRD1 inv -102.4, HTR5A ag -0.5, HTR5A inv ctr -17.5, MOR-DOR ag conf 11.9 and HTR5A ag counter 5.5.
For Nc1ccc2c(c1)C(=O)C(=O)c1ccccc1-2 the results were OPRM1-OPRD1 ag 25.0*, OPRM1-OPRD1 inv -125.2, HTR5A ag 4.3, HTR5A inv ctr -11.2, MOR-DOR ag conf 0.1 and HTR5A ag counter 0.9.
`CN(C)C(CNC(=O)c1cccc(S(=O)(=O)Nc2ccc(SC(F)F)cc2)c1)c1ccccc1` (stereo not given) gave OPRM1-OPRD1 ag 37.7*, OPRM1-OPRD1 inv -150.1, HTR5A ag -2.4, HTR5A inv ctr 0.8, MOR-DOR ag conf 5.4 and HTR5A ag counter 0.8.
For CN(C)CCCN(C(=O)c1ccc(S(=O)(=O)N2CCCCCC2)cc1)c1nc2ccc(F)cc2s1 the results were OPRM1-OPRD1 ag 154.6*, OPRM1-OPRD1 inv inactive, HTR5A ag 2.1, HTR5A inv ctr -2.8, MOR-DOR ag conf 2.6 and HTR5A ag counter 2.2.
Screening NC(=O)CSc1nnc(-c2ccco2)n1-c1ccccc1 returned OPRM1-OPRD1 ag -1.8, OPRM1-OPRD1 inv 8.9, HTR5A ag -2.7 and HTR5A inv ctr 10.2.
Cc1cccc(N=C2CSC(=O)N2)c1 was read as OPRM1-OPRD1 ag -3.5, OPRM1-OPRD1 inv 15.7, HTR5A ag 2.3 and HTR5A inv ctr -3.6.
Screening CC(C)CC(CO)N1CCN(C(=O)c2ccc(Cl)c(Cl)c2)CCC1=O (stereo not given) returned OPRM1-OPRD1 ag -2.0, OPRM1-OPRD1 inv 10.9, HTR5A ag 5.2 and HTR5A inv ctr -8.3.
For Cc1ccc(N2CC(C(=O)Nc3ccccc3OC(F)F)CC2=O)cc1 (stereo not given) the results were OPRM1-OPRD1 ag -0.9, OPRM1-OPRD1 inv 3.5, HTR5A ag -0.3 and HTR5A inv ctr -7.2.
`Cc1c(NCc2cc(Cl)cc(Cl)c2O)c(=O)n(-c2ccccc2)n1C` gave OPRM1-OPRD1 ag 0.2, OPRM1-OPRD1 inv -0.9, HTR5A ag -2.7 and HTR5A inv ctr 4.2.
Screening Cc1cc(-c2nn(-c3ccccc3F)cc2CN2CCN(c3ccccn3)CC2)c(C)s1 returned OPRM1-OPRD1 ag 27.6*, OPRM1-OPRD1 inv -134.8, HTR5A ag -1.1, HTR5A inv ctr 2.9, MOR-DOR ag conf 3.4 and HTR5A ag counter -0.4.
Cc1nonc1C(=O)N/N=C/c1ccncc1 was read as OPRM1-OPRD1 ag 0.9, OPRM1-OPRD1 inv -6.2, HTR5A ag -4.4 and HTR5A inv ctr 11.8.
Cc1ccccc1N1CC(O)(c2ccccc2)[N+]2=C1SCC2 (stereo not given) was read as OPRM1-OPRD1 ag 217.6*, OPRM1-OPRD1 inv inactive, HTR5A ag -3.5, HTR5A inv ctr 9.2, MOR-DOR ag conf 222.6* and HTR5A ag counter 1.3.
`O=C(N[C@H]1C/C=C\C[C@@H](CC(=O)N(CCO)Cc2ccccc2)C(=O)NC[C@H](c2ccccc2)OC1=O)OCC1c2ccccc2-c2ccccc21` gave OPRM1-OPRD1 ag -5.0, OPRM1-OPRD1 inv 28.7, HTR5A ag -5.8 and HTR5A inv ctr 16.9.

High-throughput results: PubChem BioAssay, The Scripps Research Institute Molecular Screening Center
